For 64 molecules, Potency and cell number change results are on record in PubChem BioAssay AID2685 (National Center for Advancing Translational Sciences (NCATS), 2010).

Among all 320,000 compounds or so, about 2,100 (0.66%) were called active. Inconclusive results (about 53%) are left out. The call rests on the fitted dose curve; in most records, active means well fitted inhibition curve with a large enough effect in the signal ratio, with a control signal flat (not every such curve was filed as active); inconclusive means small, poorly fitted or top-dose-only effect, or effect the other way, or a change in a side signal; inactive means flat fitted curve, though single readings scatter; the % refers to the signal ratio. This excerpt belongs to a sample that is enriched for actives.
Potency means the concentration at half of the fitted maximal effect.

This assay is described as follows: qHTS Assay for Lipid Storage Modulators in Drosophila S3 Cells.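 On cell number change: cells counted by Cell Tracker Red CMTPX staining in the red channel.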 Particulars: BODIPY lipid droplet fluorescence, 18-24 h, cells fed with added oleic acid; cell number change: measured here: cell count max response; series mostly up to 46.1 µM. In outline:
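Drosophila S3 cells got compounds at several concentrations plus oleic acid (400 uM solution). Laser-scanning cytometry with 488 nm excitation read lipid droplets at 500-530 nm and cells at 575-640 nm. Percent activity was relative to 20 uM Triacsin C.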
Background: Quantitative high-throughput screening tests each substance at several concentrations.
On to `Cc1ccc(OCC(=O)Nc2ccccc2C(=O)N2CCCCC2)cc1`, for which the Potency entry was “inactive” and the cell number change was 24.3%.

Regarding `CC(=O)c1ccc(CC2SC(N)=NC2=O)cc1` (configuration not stated), the Potency entry is “inactive” and the cell number change turned out to be -4.99%. In the same order, the values of `CCC(=O)Nc1ccc(S(=O)(=O)Nc2ccc(Cl)nn2)cc1` are “inactive” and -1.17%.

For `COCCN(C(=O)CCl)C(C(=O)NC1CCCCC1)c1ccccc1C` (configuration not stated), the Potency is 23.1 µM (active) and the cell number change was -11.6%. For `COc1ccc(NC(=O)CN2CCCN(S(=O)(=O)c3ccc(F)cc3)CC2)c(OC)c1`, in that order: “inactive” and 0.557%. Turning to `COc1ccc(NC(=O)CN2C(=O)NC3(CCCC3)C2=O)c(OC)c1`, the Potency result is “inactive” and the cell number change was -7.62%. In the same order, the values of `COc1cccc(/C=C2\SC(=S)N(CCCC(=O)N3CCCC3)C2=O)c1` are “inactive” and 19.2%. For `CN1C/C(=C/c2cccnc2)C(=O)/C(=C/c2cccnc2)C1`, in that order: 1.84 µM (active) and -16.3%. With `O=C(NCCCN1CCOCC1)C1(c2ccccc2)CCCC1`, the Potency entry was “inactive” and the cell number change came out at -15.4%. In the same order, the values of `NC(=O)c1ccc(NC(=O)CSc2nnc(-c3ccccn3)n2N)cc1` are “inactive” and 1.07%. In the same order, the values of `CC1=NN(C(N)=S)C(=O)C1N=Nc1ccccc1O` (configuration not stated) are “inactive” and -20.1%.

`CCOC(=O)C1=C(C)OC(N)=C(C#N)C1c1cccc(C)c1` (configuration not stated): the Potency entry was “inactive” and the cell number change was determined as 26.4%.

In the case of `COC(=O)c1ccc(Cl)c(NC(=O)CN(c2ccccc2)S(=O)(=O)c2ccc(OC)cc2)c1`, the Potency entry is “inactive” and the cell number change came to -1.49%. In the same order, the values of `CNc1c(NS(=O)(=O)c2ccc(OC)c(Cl)c2)c(=O)oc2ccccc12` are 16.4 µM (active) and -27.3%. In the same order, the values of `CC(NC(=O)c1ccccc1F)c1nnc(SCC(=O)NC2=NCCS2)n1C` (configuration not stated) are “inactive” and -19.7%. In the same order, the values of `CN(C)S(=O)(=O)c1ccc(C(=O)Oc2coc(CSc3ncccn3)cc2=O)cc1` are “inactive” and 6.85%. With `Cc1[nH]n(-c2ccccc2)c(=O)c1N=Nc1ccc(C(N)=O)cc1`, the Potency entry is “inactive” and the cell number change is 15.5%.

With `Cc1nn(C)c(C)c1S(=O)(=O)N(CC(=O)NCCN1CCOCC1)c1ccc(C(C)C)cc1`, the Potency result is “inactive” and the cell number change is 12.7%. In the same order, the values of `C[C@H](NC(=O)c1nc[nH]c1C(=O)N(C)Cc1ccccc1)C(=O)OC(C)(C)C` are 0.651 µM (active) and 20.3%. For `CCO[C@@H]1OC(C(=O)N2CCN(Cc3ccccc3)CC2)=C[C@H](C2CC2)[C@H]1CCCO`, in that order: “inactive” and 7.31%. In the same order, the values of `CCOc1ccc2ccccc2c1/C=N/NC(=O)c1ccncc1` are “inactive” and 6.87%. On to `CCOC(=O)C(CCCOc1cccc(OC)c1)C(=O)OCC`, for which the Potency result is “inactive” and the cell number change was determined as -10.4%. Regarding `CC(=O)c1cccc(NC(=O)C2CC(=O)N(Cc3ccccc3)C2)c1` (configuration not stated), the Potency entry was “inactive”. For the molecule `CCOC(=O)c1c(C)nc2c3ccccc3ccn12`, the Potency entry is “inactive” and the cell number change was -20.3%. For `Cc1ccc(NC(=O)CSc2ccccc2NC(=O)c2ccccc2)cc1Cl`, in that order: 20.6 µM (active) and -20%.

Take `CC(C)(C)c1ccc(NC(=O)c2cc[n+]([O-])cc2)cc1`: the Potency entry was “inactive” and the cell number change was found to be 27.8%. For `Cc1ccnc(Sc2ncccc2[N+](=O)[O-])n1`, in that order: 29.1 µM (active) and -11.7%. For `Cn1c(=O)c(/C=C/c2ccc(F)cc2)nc2ccccc21`, in that order: “inactive” and -1.08%. Consider `CCOc1ccc(NC(=O)C2CCCN2S(=O)(=O)c2ccc(OCC)cc2)cc1` (configuration not stated), for which the Potency was 0.651 µM (active) and the cell number change is 9.72%. For `Cc1ccccc1OCCCCCNCCO`, in that order: “inactive” and 2.5%. With `CCN(CC#CCC(O)(c1ccccc1)c1ccccc1)C(C)C`, the Potency result was “inactive” and the cell number change was 1.67%.

`CC1Nc2ccc(C(=O)NC3CCCCC3)cc2NC1=O` (configuration not stated): the Potency is 23.1 µM (active) and the cell number change came to 18.4%. In the same order, the values of `COc1ccc(OCC(=O)NNC(=O)Cn2c(=O)cnc3ccccc32)cc1` are “inactive” and 2.51%. For `CC(C)NC(=O)C(Cc1ccccc1)N1C(=O)c2ccccc2C1=O` (configuration not stated), in that order: “inactive” and -13.7%.

`CC(C)=C1SC(N2CCN(c3cccc(Cl)c3)CC2)=NC1=O`: the Potency result is “inactive” and the cell number change is 5.96%. For `O=C(NN1CCOCC1)c1cccc(Cl)c1`, in that order: “inactive” and 14.2%. For `CC(C)c1ccc(NC(=O)C(c2ccccc2)N2CCN(C(=O)c3ccco3)CC2)cc1` (configuration not stated), in that order: 20.6 µM (active) and -35.1%.

Turning to `O=C(CCCc1ccccc1)NCCc1ccccc1`, the Potency entry was “inactive” and the cell number change is 1.1%. In the case of `COc1cc(C)c(Cl)cc1S(=O)(=O)NCc1ccncc1`, the Potency result is “inactive” and the cell number change was -7.29%.

Consider `CCOC(=O)Cn1c(=N)n(CCOc2ccc(Br)cc2)c2ccccc21`, for which the Potency entry is “inactive” and the cell number change is -7.97%. In the same order, the values of `Cc1nc(Nc2ccccc2Br)c2nnn(Cc3ccccc3)c2n1` are “inactive” and 8.19%. In the same order, the values of `Cc1ccc(S(=O)(=O)N2CCc3c2cc([N+](=O)[O-])cc3[N+](=O)[O-])cc1` are “inactive” and 25.6%. For `CC(C)(C)c1cc(N2CCOCC2)n2ncc(-c3ccccc3)c2n1`, in that order: “inactive” and -9.44%. As for `CCC1=C(OC(=O)N(CC)CC)N2C(=O)OC(=NCc3ccccc3)[C@]2(C)[C@H]2C1=CC[C@H]1C(=O)N(c3ccccc3)C(=O)[C@H]12`, the Potency result was “inactive” and the cell number change was 11.7%. In the same order, the values of `CCOC(=O)C1CCN(c2nc(-c3ccc(C)cc3)nc3ccccc23)CC1` are “inactive” and -12.1%. In the same order, the values of `COc1ccccc1NC(=O)c1cccc2c(Br)cccc12` are “inactive” and -20.6%.

`Cc1cc(C)c(S(=O)(=O)N2CCOC2CNC(=O)C(=O)NCCCN2CCOCC2)c(C)c1` (configuration not stated): the Potency result was “inactive” and the cell number change was 8.11%.

With `COc1ccc(-n2c(O)c(/C=N/NS(=O)(=O)c3ccc(C)cc3)c3ccccc3c2=O)cc1OC`, the Potency is 8.2 µM (active) and the cell number change was -21%.

As for `O=C(c1cccc([N+](=O)[O-])c1)N(c1ccccn1)c1ccccn1`, the Potency result was “inactive” and the cell number change was 2.68%. In the same order, the values of `O=C(Nc1ccccc1C(=O)NCCCN1CCOCC1)c1ccccc1` are “inactive” and 15.2%. In the same order, the values of `Cc1onc(-c2ccccc2Cl)c1C(=O)Oc1cc(N)n(S(=O)(=O)c2ccc(F)cc2)n1` are “inactive” and -4.68%. In the same order, the values of `CCC(=O)Nc1c2c(nn1-c1ccccc1)CSC2` are “inactive” and 19%.

Regarding `Cc1ccc(NC(=O)c2ccccc2NS(=O)(=O)c2ccc(Cl)s2)cc1S(=O)(=O)N1CCOCC1`, the Potency result is “inactive” and the cell number change was found to be 11.6%. In the same order, the values of `COc1ccccc1NC(=O)/C(C#N)=C/c1ccncc1` are 1.16 µM (active) and -3.78%.

In the case of `CCCSc1nc(C)cc(=O)[nH]1`, the Potency entry was “inactive” and the cell number change is 7.07%. Take `O=C(Nc1ccc2c(c1)OCCO2)c1ccc(Cl)cc1Cl`: the Potency result is “inactive” and the cell number change is -12.4%. For `O=C(COC(=O)c1ccc(S(=O)(=O)NCc2ccco2)cc1)NC1CCCCC1`, in that order: “inactive” and 0.997%. In the case of `Cc1cc(C(=O)N2CCCC(C(=O)c3ccc4ccccc4c3)C2)nn1C` (configuration not stated), the Potency entry was “inactive” and the cell number change worked out at 11.4%. For `C/C(=N/NC(=O)CN(c1ccccc1)S(=O)(=O)c1ccccc1)c1ccccc1O`, in that order: “inactive” and 19.6%. Take `COc1ccccc1NC(=O)NN1CCCCC1`: the Potency was 0.58 µM (active) and the cell number change is 17.6%. Regarding `COc1ccc(N=C2NC(=O)/C(=C/c3ccco3)S2)cc1`, the Potency entry was “inactive” and the cell number change is 15.8%. For `O=C(NCC1CCCO1)C(=O)N/N=C\c1ccc2c(c1)OCO2` (configuration not stated), in that order: “inactive” and -7.51%. For `Cc1cc(C(=O)NC2CCC(C)CC2)c(C)o1` (configuration not stated), in that order: “inactive” and -8.31%.

Regarding `CC12CCC(c3c(C(=O)O)nn(-c4ccccc4)c31)C2(C)C` (configuration not stated), the Potency entry was “inactive” and the cell number change was 7.24%.
